Laboratory results from PubChem BioAssay (NCI).
Compounds without any hit were thinned out: in the full panel of roughly 83,000, 20% have a hit.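 Treatment: one concentration, 48 hours, 96-well format. Scoring: percent growth, with anything below 10 considered active.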 Values without a mark were called inactive. Activity calls are given as the source filed them.

Tested on: M14 melanoma
Assay: NCI-60 one-dose screen, 48 h (100 = growth as untreated, 0 = no growth, -100 = all killed)
Details: 10 µM

Row | SMILES | growth
1 | CC(C)N(CCOc1cccc(-c2nc3sccn3c2-c2ccnc(S(C)(=O)=O)n2)c1)C(C)C | 111%
2 | O=C(CSc1nnc(-c2ccc(Cl)cc2)o1)Nc1ccc(C(=O)/C=C/c2ccc(Cl)cc2)cc1 | 104%
3 | CC[C@@H](C(=O)[C@@H](C)[C@@H](O)[C@H](C)[C@@H]1O[C@@H]([C@@H](CC)C(=O)N(CC)CC)CC[C@@H]1C)C1O[C@]2(C=CC(=O)[C@]3(CC[C@@](C)([C@H]4CC[C@](O)(CC)[C@H](C)O4)O3)O2)[C@H](C)C[C@@H]1C (some centres not stated) | 13.6%
4 | COc1ccc(-c2onc(N)c2-c2cc(OC)c3c(c2)OCO3)cc1 | -0.971% (active)
5 | CCN(CC)CCOc1cccc2c1C(=O)c1cccc(OCCN(CC)CC)c1C2=O | 35.4%
6 | COc1cc(/C=C/c2cc(/C=C/c3ccc(O)c(OC)c3)n(C(=O)Nc3ccc(C)cc3)n2)ccc1O | 2.3% (active)
7 | CCOC(=O)c1cc(C(=O)c2ccc(F)cc2F)n2ccccc12 | 108%
8 | COc1cc2c(cc1NC(=O)C(Cl)Cl)-c1ccc(NC(=O)C(Cl)Cl)cc1C2 | 69.8%
9 | COc1ccc(-c2cc(-c3ccccc3)nc(SCCCC(=O)NO)n2)cc1 | -21.8% (active)
10 | O=S(=O)(Oc1ccc(-c2ccc3sccc3c2)cc1)c1ccc(F)cc1 | 113%
11 | COc1cc(-c2nn(-c3ccc(NC(=O)NCCCNC(=O)c4ccccc4)cc3)cc2-c2ccncc2)ccc1Cl | 12.2%
12 | CN(C)CCCOc1ccc(OCCCN(C)C)c2c1C(=O)c1ccccc1C2=O | 1.61% (active)
